# According to PubChem BioAssay AID618 (Sanford-Burnham Center for Chemical Genomics, 2007):
# Hit rate of the full screen: of about 87,000 compounds, about 540 (0.62%) were called active. How the calls were made is not given here. The entries come from a sample that favours actives as a whole. A call without a number means that no potency is given here. Potency and affinity values are given separately.
# Experiment: MT1-MMP gene expression reporter suppression – cell-based, luciferase reporter, luminescence (AID 618);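 further: actives suppress MT1-MMP promoter-driven transcription so potencies describe inhibitors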
# Conditions: MT1-MMP promoter luciferase reporter cells
row,SMILES,outcome
1,Cc1ccc2nc(NC(=O)c3cccs3)sc2c1,active
2,Nc1nc(Nc2ccccc2)nc2ccccc12,active
3,Cc1nc2ncnn2c(Nc2ccc3c(c2)OCO3)c1Cc1ccccc1,inactive
4,COc1ccc(Nc2cc(C)nc(-n3nc(C)cc3C)n2)cc1,active
5,Cn1cnnc1SCC(=O)Nc1ccccc1,inactive
6,Cc1cccc(NC(=S)NNC(=O)CCn2nc(C)c([N+](=O)[O-])c2C)c1,inactive
7,O=C(COc1ccc(Cl)cc1Cl)Nc1ccc(Cl)cn1,inactive
8,Cc1ccc(-c2nc(NC(=O)CSc3nnc(C)s3)ns2)cc1,inactive
9,COc1ccc(-c2nnn(CC(=O)NCc3ccccc3)n2)cc1OC,inactive
10,CCn1c(-c2ccco2)nc2ccccc21,inactive
11,COc1ccc(-c2noc(CCC(=O)Nc3nc4ccccc4s3)n2)cc1,inactive
12,CCOc1ccccc1C1CC(=O)Nc2cc3c(cc21)OCCO3 (configuration not stated),inactive
13,CC1NC(=O)NC1CCCCC(=O)O (configuration not stated),inactive
14,COC(=O)c1ccc(Cn2nc(C(F)(F)F)cc2C)cc1,inactive
15,Cc1ccc(C(=O)/C=C/Nc2ccccn2)cc1,active
16,Oc1ccccc1-c1cc(-c2ccc3c(c2)OCCO3)n[nH]1,active
17,CCn1c(=O)cc(SCC(=O)N2CCCCC2)c2ccccc21,inactive
18,Cc1ccnn1CCSCC(=O)O,inactive
19,COc1ccc(S(=O)(=O)NCC(c2cccnc2)N2CCN(C)CC2)cc1C (configuration not stated),inactive
20,COc1ccc(OCc2cccc(C(=O)O)c2)cc1,active
21,COCCN1C(=O)c2ccccc2C(C(=O)NCCCN2CCCC2)C1c1c[nH]c2ccccc12 (configuration not stated),inactive
22,Cc1cccc(-c2c3c(=O)n(C)c(=O)n(C)c3c3c(C)cc(C)nn23)c1,inactive
23,Cc1ccccc1S(=O)(=O)Cc1ccc(C(=O)N2CC(C)CC(C)C2)o1 (configuration not stated),inactive
24,CCCC(=O)Nc1cnc(NC(=O)c2cccc(F)c2)cc1C,inactive
25,COC(=O)c1sc(S(=O)(=O)NCc2cccs2)c(C(=O)OC)c1C,inactive
26,CCOC(=O)C1CCN(Cc2ccccc2C)CC1,inactive

row,SMILES,outcome
1,COc1ccc(C(c2sc3nc(C)nn3c2O)N2CC(C)OC(C)C2)cc1OC (configuration not stated),inactive
2,CC1=CC(C)(C)N(S(=O)(=O)c2ccc(F)cc2)c2ccc(C)cc21,inactive
3,CCOc1ccccc1N1CCN(C(=O)C2c3ccccc3Oc3ccccc32)CC1,inactive
4,CNC(=O)[C@@]1(C)C=C[C@@H](Cc2ccccc2)N1C(=O)OC,inactive
5,Cc1ccc(-c2nnc(SCC(=O)N3CCCC3)o2)cc1C,inactive
6,O=C(CCl)N(c1ccc(Cl)cc1)c1c[nH]c2ccccc12,active
7,CC1=CC(=O)C=C(C)C1=NOS(=O)(=O)c1ccccc1,active
8,Cc1ccc(Cn2c(NCCc3ccccc3)nc3c2c(=O)n(C)c(=O)n3C)cc1,inactive
9,Cc1sc(NC(=O)c2ccccc2)c(C(=O)NC(C)C)c1C,inactive
10,COCCCNS(=O)(=O)c1ccc2c(c1)CCN2C(C)=O,inactive
11,CSc1cc(-c2ccccc2)n(Cc2ccccc2Cl)c(=O)c1C#N,active
12,CCN1CCN(C(=O)c2ccc(Cl)c(S(=O)(=O)N3CCOCC3)c2)CC1,inactive
13,Cc1ccc(C(=O)N(c2ccccn2)C(C)c2ccco2)cc1 (configuration not stated),inactive
14,Cc1noc(C)c1CSc1nc2ccccc2c(=O)n1-c1ccccc1,inactive
15,O=C(CSc1nc2ccccc2c(=O)n1NC(=O)Cc1ccccc1)NCc1ccco1,inactive
16,CCC1(C)Cc2c(sc3nn[nH]c(=O)c23)CO1 (configuration not stated),inactive
17,CNC(=O)C1CCCN1S(=O)(=O)c1ccc(OC)cc1 (configuration not stated),inactive
18,c1ccc(-c2nnc(-c3ccccc3)o2)cc1,inactive
19,COc1ccc(C2C(C#N)=C(N)Oc3n[nH]c(-c4ccccn4)c32)c(OC)c1OC (configuration not stated),inactive
20,CN1C=CC(=C2C(=O)c3ccccc3C2=O)C=C1,inactive
21,CCn1c(CCNC(=O)c2cccs2)nnc1SCC(=O)NC1CCCCC1,inactive
22,O=C1CSC(=NC2CCCCC2)N1,inactive
23,COC(=O)c1ccc(C(NC(=O)OCc2ccccc2)/C(F)=C/[C@@H](C)C(=O)NCc2ccc(OC)c(OC)c2)cc1 (some centres not stated),inactive
24,O=S(=O)(c1ccc(N2CCC(c3ccc(Cl)cc3)=N2)cc1)N(CCO)CCO,inactive
25,Fc1ccc(Nc2nc(N3CCOCC3)c3ccccc3n2)cc1,inactive
26,CCOC(=O)CCc1c(C)n(CC)c2cc(-c3ccccc3OC)nn2c1=O,inactive

row,SMILES,outcome
1,O=C(NCCCn1ccnc1)c1cc2c(s1)CCCCC2,inactive
2,O=c1c2ccccc2ncn1Cc1nc2ccccc2s1,inactive
3,Cc1cc(S(=O)(=O)N(Cc2ccc(F)cc2)CC2CCCO2)ccc1-n1cnnn1 (configuration not stated),inactive
4,COc1cccc(OCCSc2nnc3sc4ccccc4n23)c1,inactive
5,O=C1N(Cc2ccccc2F)c2ccccc2C12OCCCO2,inactive
6,O=C(Nc1ccc2c(c1)OCCO2)c1cccnc1,inactive
7,O=C(O)c1cccc(NC(=O)c2cccc(S(=O)(=O)N3CCCCC3)c2)c1,inactive
8,CC(C)CC(=O)Nc1cc2nn(-c3ccccc3)nc2cc1Cl,inactive
9,C=C(C)c1cccc(C(C)(C)NC(=O)N2CCN(CC(N)=O)CC2)c1,inactive
10,C=CCn1c(SCc2c(C)noc2C)nc2cc(C(=O)O)ccc2c1=O,inactive
11,COc1ccc(C)cc1NC(=O)CSc1nnc(CC(=O)Nc2ccccc2C)n1C,inactive
12,Cc1cccc(C2N(c3ccc(F)cc3)C(=O)C3CCCN32)c1 (configuration not stated),inactive
13,CCCC(=O)Nc1ccc(-c2nc3cc(C)c(C)cc3o2)cc1,inactive
14,CN(C)CCNS(=O)(=O)c1ccc(Cl)cc1,inactive
15,CCN(C(=O)CN1CCN(c2ccccc2OC)CC1)c1c(N)n(Cc2ccccc2)c(=O)[nH]c1=O,inactive
16,COc1ccc(NC(=O)/C(Cl)=C(/Cl)S(=O)Cc2ccccc2)cn1 (configuration not stated),active
17,COC(=O)C1CCN(C(=O)c2ccc(NC(C)=O)cc2)CC1,inactive
18,O=C(NCCOc1nc(N2CCOCC2)nc(N2CCOCC2)n1)Nc1ccc(Cl)cc1,inactive
19,COCCn1c(C)cc(C(=O)CSc2nnc(C)s2)c1C,active
20,Cn1c(=NC(=O)CN2C(=O)C3CC=CCC3C2=O)sc2ccccc21 (configuration not stated),inactive
21,Cc1cc(NCCCN2CCOCC2)n2ncc(-c3ccccc3)c2n1,inactive
22,Cc1c(C(=O)N2CCOCC2)[nH]c2c1C(=O)CC(c1ccccc1Cl)C2 (configuration not stated),inactive
23,COc1ccc(C2C(=O)N(C3CCCCC3)CC(=O)N2Cc2ccc3c(c2)OCO3)cc1 (configuration not stated),inactive
24,Cn1cccc1Cc1nnc(SCC(=O)N2CCc3ccccc32)n1-c1ccc(F)cc1,inactive
25,COc1cc(C(=O)N2CCN(C(=O)Cc3ccccc3)CC2)cc(OC)c1OC,inactive
